Bioassay records from PubChem BioAssay.
NIH3T3 tox: Cytotoxic Profiling in NIH 3T3 Cell Line of Diverse Libraries Using Quantitative High-Throughput Screening; NIH 3T3 viability, CellTiter-Glo ATP luminescence, 48-72 h; Potency, µM (series often up to 96.7 µM), inactives show at the top dose activity change, negative = cytotoxicity, hits mostly inhibitors; 94,000 compounds, 4.3% hits; AID 1345082, 2018; also: % is scaled to controls: 0 for no effect and ±100 for the full control effect; nearly all actives have a fitted effect of over 55% in size
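First NIH 3T3 cells are plated at 400 cells/well; next compound is pinned in; then plates incubate 48 or 72 hr at 37 °C; finally CellTiter-Glo is added and luminescence read after 10 min.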
FLuc inh-1: Firefly luciferase inhibition profiling of diverse chemical library using quantitative high-throughput screening. Luciferin 4-monooxygenase (Photinus pyralis), P08659. purified P. pyralis luciferase, luminescence, biochemical. Potency, µM (titrated, usually from 115 µM), hits mostly inhibitors. 76,000 compounds, 2.5% hits. AID 1347043, 2019; also: % is scaled to controls: 0 for no effect and ±100 for the full control effect; nearly all actives have a fitted effect of over 65% in size
Target sequence (P08659 whole entry, looked up): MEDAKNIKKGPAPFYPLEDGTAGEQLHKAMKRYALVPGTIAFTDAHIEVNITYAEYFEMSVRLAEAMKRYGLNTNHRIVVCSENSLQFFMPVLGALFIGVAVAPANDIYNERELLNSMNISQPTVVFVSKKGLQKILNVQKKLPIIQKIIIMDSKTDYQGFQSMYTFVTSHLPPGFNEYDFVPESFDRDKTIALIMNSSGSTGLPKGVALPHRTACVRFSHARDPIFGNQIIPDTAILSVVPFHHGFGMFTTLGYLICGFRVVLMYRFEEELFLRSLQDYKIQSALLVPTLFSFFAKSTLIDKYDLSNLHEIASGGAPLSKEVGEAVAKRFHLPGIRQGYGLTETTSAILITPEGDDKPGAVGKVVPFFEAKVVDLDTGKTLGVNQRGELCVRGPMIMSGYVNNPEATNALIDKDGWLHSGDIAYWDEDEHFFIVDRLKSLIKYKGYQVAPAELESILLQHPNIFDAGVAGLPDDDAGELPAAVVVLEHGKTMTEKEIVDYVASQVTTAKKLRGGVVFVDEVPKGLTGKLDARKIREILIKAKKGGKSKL
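Inhibitors were tested against purified firefly luciferase in a biochemical, low-substrate format (both substrates at 10uM) and luminescence measured with a CCD imager.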
HEK293 tox: Cytotoxic Profiling in HEK 293 Cell Line of Diverse Libraries Using Quantitative High-Throughput Screening; HEK 293 viability, ATP luminescence (CellTiter-Glo), 48-72 h; AID 1345083, 2018; 94,000 compounds, 6.6% hits; Potency, µM (titrated, usually from 115 µM), without a hit: at the top dose activity change, negative = cytotoxicity, most hits filed as inhibitors; also: % is scaled to controls: 0 for no effect and ±100 for the full control effect; nearly all actives have a fitted effect of over 60% in size
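HEK 293 seeded at 250 cells/well receive compound via pintool. After 48 or 72 hr at 37 degree Celsius, 5% CO2 and 95% humidity, CellTiter-Glo is dispensed and luminescence read following 10 min at room temperature.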
hNpr1 antagonist: Natriuretic polypeptide receptor (hNpr1) antagonism - Primary qHTS. Atrial natriuretic peptide receptor 1 (Homo sapiens), P16066. HEK293 hNpr1 GloSensor cGMP, ANP-stimulated luminescence. Potency, µM (top dose mostly 46.3 µM), inactives show at the top dose activity change, negative = inhibition, hits mostly inhibitors. 76,000 compounds, 1.6% hits; calls by dose curve; also: % is scaled to controls: 0 for no effect and ±100 for the full control effect; nearly all actives have a fitted effect of over 60% in size
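HEK293 cells stably expressing human Npr1 and cGMP GloSensor pGS-40F, loaded 2 h with 2% GloSensor reagent, given compound 30 min at room temperature. Luminescence read before and 20 min after 0.1 nM hNppA.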
FLuc SDR -ATP: Firefly luciferase (FLuc-C-HiBiT) SDR gain of signal screen - without ATP. shares compounds with FLuc inh-1. Purified FLuc-C-HiBiT, Nano-Glo HiBiT luminescence, no ATP. Potency, µM (series often up to 32.7 µM), without a hit: at the top dose activation (signal gain), most hits filed as activators. 1,300 compounds, 7.8% hits. AID 1963318, 2024; also: nearly all actives have a fitted effect of over 55% in size
FLuc SDR ATP: Firefly luciferase (FLuc-C-HiBiT) SDR gain of signal screen - plus ATP. Potency, µM (titrated, usually from 32.7 µM), for the others: top-dose activation (gain of signal), usual class: activators. shares compounds with FLuc inh-1. purified FLuc-C-HiBiT + ATP, HiBiT complementation luminescence. 1,300 compounds, 8.7% hits;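 also: signal reports ligand binding via conformational change of the enzyme rather than luciferase catalysis; % of control where 0% means no effect; nearly all actives have a fitted effect of over 55% in size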
FLuc inh-2: Firefly luciferase (FLuc-C-HiBiT) enzymatic inhibition screen - Functional assay; shares compounds with FLuc inh-1; purified FLuc-C-HiBiT enzyme, luciferin luminescence; Potency, µM (series often up to 32.7 µM), without a hit: top-dose activity change, negative = inhibition, usual class: inhibitors; 1,300 compounds, 42% hits; also: % is scaled to controls: 0 for no effect and ±100 for the full control effect; nearly all actives have a fitted effect of over 70% in size
Numbers without * were called inactive; i = inactive; u = inconclusive; x = no result shown; [ ] = remark or other dose. A selection: hits, their analogues and other compounds. The true share with any hit is near 11%. Unless noted, calls follow the shape of the dose curve; as a rule, active = well fitted curve in the direction sought with a large enough effect; inconclusive = small, poorly fitted or top-dose-only effect, or another doubt; inactive = no such curve, though single readings can be large; an effect the other way counts as inactive or inconclusive. Potency is read from the fitted curve at half-maximal effect.

SMILES	NIH3T3 tox	FLuc inh-1	HEK293 tox	hNpr1 antagonist	FLuc SDR -ATP	FLuc SDR ATP	FLuc inh-2
CCOc1ccccc1C1NC(=O)N(CC(=O)N(CC)c2ccccc2)C2=C1C(=O)OC2 (centres undefined)	-19%	i	-39%	-1%	x	x	x
O=C(NCCc1cccs1)c1cccc2c1CCN2C(=O)Nc1ccc(F)cc1	u	1.3µM*	u	u	20%	1.4µM*	0.79µM*
O=C(Cc1ccc(OC(F)(F)F)cc1)N1CCC([C@@H]2CNC[C@H]2CO)CC1	-4%	i	u	1%	x	x	x
Cc1ccc(-n2c(C3CCN(C(=O)Cc4ccccc4Cl)CC3)n[nH]c2=O)cc1	u	i	-1%	-2%	x	x	x
O=C(NC1CN(c2ccnc3ccnn23)C1)c1ccc(Cl)cc1	u	x	-19%[172 µM]	x	x	x	x
Cc1ccc(-n2ncc3c(N(C)C)ncnc32)cc1Cl	x	x	x	x	u	u	2.2µM*
Cc1nc(C)n(CCCn2ccnc2-c2cc3n(n2)CCCNC3)n1	1%	i	0%	3%	x	x	x
O=C(c1ccccc1)N1CCC2(CC1)Cc1ccccc1NC2=O	u	i	u	0%[70.6 µM]	x	x	x
COc1cccc(C(=O)Nc2cccc(OCc3cc(=O)n4c5c(sc4n3)CCCC5)c2)c1	x	x	x	x	21%	11%	u
Cn1ccnc1-c1ccc(N2CCCC(CO)(CCOc3ccccc3)C2)nn1 (centres undefined)	u	i	32µM*	u	x	x	x
COc1ccc(Nc2ccnc(N3CCCC(C(=O)N4CCN(C)CC4)C3)n2)cc1 (centres undefined)	-26%	x	u	x	x	x	x
CC(C)n1cc(-c2cc(C(=O)N3CCC(C)(C)C3)c3ccc(F)cc3n2)cn1	u	5µM*	u	-13%	u	u	5µM*
Cc1ccc(-c2nnc(SCc3ccccc3C#N)o2)cc1	x	x	x	x	17%	u	2.2µM*
CCOc1ccccc1CN1CCCC12Cc1ccccc1CNC2=O (centres undefined)	-17%	x	-19%	x	x	x	x
COCCNC(=O)[C@H]1C[C@H](Oc2cccnc2)CN1C(=O)NC1CCCC1	3%	i	i	1%	x	x	x
CN(C1CCc2ccccc2C1)[S+](=O)([O-])c1cccs1 (centres undefined)	u	i	u	3%[70.6 µM]	12%[49.3 µM]	6%[49.3 µM]	-9%[49.3 µM]
Cc1ccc(-c2ncc(NC(=O)c3cccs3)cn2)cc1	i	u	0%	-2%	x	x	x
COc1ccc(-c2cc(N3CCCC(NC(=O)c4ccc5ncccc5c4)C3)n[nH]2)cc1 (centres undefined)	u	3.2µM*	u	-22%	11%	6%	3.9µM*
COc1ccc(OCC(=O)Nc2ccc(O)c(-c3nc4ccccc4s3)c2)cc1	x	x	x	x	13%	10%	-14%
CN1CCC(C(=O)N2CCC3(CC2)OC(=O)N(Cc2ccccc2F)C3(C)c2ccccc2)CC1 (centres undefined)	u	i	u	-8%	x	x	x
O=C(Nc1ccc2c(c1)OCCO2)N1CCC(c2nc(C3CCOCC3)no2)CC1	-18%	10µM*	-4%	1%	19%	15%	u
COc1ccc(C(=O)N[C@@H]2CN(C(=O)Nc3ccc(OC(F)(F)F)cc3)CCC[C@H]2O)cc1	45µM*	8.9µM*	40µM*	u	16%	12%	u
